Source: PubChem
PERK inh: inhibitors of human PERK kinase; AID 1416; CHO PERK-DD fusion, SEAP luminescence translation reporter; inhibition, % at 5.6 µM; 220,000 compounds, 0.17% hits; Q9NZJ5;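 active = inhibition above the mean inhibition of all tested compounds plus 3 SD, set separately per screening campaign, cut at about 2.9% in these data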;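 note: PERK kinase domain activated by AP20187 dimerizer at 100 nM; 0% = DMSO with dimerizer and 100% = rapamycin at 8.4 µM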
PKD1 inh: PKD1 (human) kinase inhibition. Q15139. PKD1 kinase fluorescence polarization assay. inhibition, % (no concentration beside the values). 200,000 compounds, 0.056% hits. AID 797; in the data active = inhibition above about 50%
Target sequence (Q15139 whole entry, looked up): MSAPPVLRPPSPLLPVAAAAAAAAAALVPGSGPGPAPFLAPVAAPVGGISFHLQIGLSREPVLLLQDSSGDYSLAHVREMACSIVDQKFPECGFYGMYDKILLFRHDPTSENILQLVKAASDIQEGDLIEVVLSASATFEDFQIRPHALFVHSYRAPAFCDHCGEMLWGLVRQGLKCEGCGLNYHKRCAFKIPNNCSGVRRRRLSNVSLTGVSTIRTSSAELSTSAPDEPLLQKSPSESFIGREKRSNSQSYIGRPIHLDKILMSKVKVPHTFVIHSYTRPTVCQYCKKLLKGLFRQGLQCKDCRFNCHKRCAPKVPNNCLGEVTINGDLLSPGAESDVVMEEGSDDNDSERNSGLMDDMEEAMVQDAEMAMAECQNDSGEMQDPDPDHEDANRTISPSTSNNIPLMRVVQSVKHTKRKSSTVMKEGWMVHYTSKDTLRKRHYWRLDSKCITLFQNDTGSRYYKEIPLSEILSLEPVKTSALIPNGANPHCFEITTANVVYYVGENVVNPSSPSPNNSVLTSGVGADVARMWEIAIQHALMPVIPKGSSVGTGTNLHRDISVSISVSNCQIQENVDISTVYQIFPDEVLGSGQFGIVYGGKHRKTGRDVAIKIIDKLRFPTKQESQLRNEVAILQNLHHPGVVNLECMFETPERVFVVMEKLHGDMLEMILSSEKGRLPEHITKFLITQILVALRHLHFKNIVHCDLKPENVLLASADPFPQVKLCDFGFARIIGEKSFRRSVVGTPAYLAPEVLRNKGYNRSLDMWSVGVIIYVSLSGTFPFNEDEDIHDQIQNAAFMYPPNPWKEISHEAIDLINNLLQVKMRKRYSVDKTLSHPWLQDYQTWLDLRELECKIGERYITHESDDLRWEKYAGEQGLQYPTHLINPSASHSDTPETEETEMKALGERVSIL
L929 necroptosis: blocks zVAD induced death of L929 cells; 220,000 compounds, 0.38% hits; L929 zVAD necroptosis rescue, ATP luminescence, 24 h; with zVAD 60 µM; viability rescue, % at 10 µM; AID 1377;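 active = activation, scaled between plate controls, above about 75%, limit read from the data; inactive = activation under that limit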;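 note: 0% = zVAD with DMSO and 100% = DMSO alone without zVAD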
WT yeast gro inh: growth inhibition of WT yeast, mitochondrial fusion screen. mitochondrial fusion phenotypic screen, WT strain. inhibition, % at 10 µM. 190,000 compounds, 2.1% hits; in the data active = inhibition above about 58%; tested in S. cerevisiae
TNF necrop inh: inhibitors of TNF-alpha induced necroptosis in Jurkat FADD-/- cells | AID 463075 | activation (protection from cell death), % at 10 µM | 220,000 compounds, 0.068% hits | Jurkat FADD-/- TNF necroptosis rescue, ATP luminescence, 24 h; 0 = TNF only, 100 = no-TNF cells;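 active = activation, meaning protection from cell death, of at least 50% relative to plate controls; inactive = activation below 50%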;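 note: necroptosis triggered by 40 ng/mL TNF-alpha added together with compound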
Redox H2O2 prof: compounds producing H2O2 with reducing agent – biochemical, NIH compound library profiling, artefact control for MLSCN library redox annotation, primary screen; DTT-dependent redox cycling H2O2, phenol red/HRP absorbance; 100% = 100 µM peroxide control, 0% = buffer; activation, % at 10 µM; 200,000 compounds, 0.03% hits; AID 878;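 active = activation of at least 50% relative to the plate's high and low controls in the primary single-dose screen; inactive = activation below 50%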;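 note: compound incubated with DTT at 0.8 mM final as the reducing agent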
An asterisk follows results filed as active; x = no result given. An excerpt weighted towards active compounds, which were near 2.4% of everything screened.

SMILES	PERK inh	PKD1 inh	L929 necroptosis	WT yeast gro inh	TNF necrop inh	Redox H2O2 prof
C/C=C(/C(=C/C)c1ccc(O)cc1)c1ccc(O)cc1	1	-5	1	63*	1	0
c1ccc2c(c1)CCN(c1ncnc3c1[nH]c1ccccc13)C2	x	x	x	72*	x	x
CN(C)c1nc(-c2ccccn2)nnc1-c1ccccc1	-1	-6	64	61*	-11	0
Cc1cc(C)cc(NC(=S)NC2CC3CCC(C2)N3Cc2ccco2)c1 (stereo not drawn)	0	5	0	79*	-9	-4
CC(C)SCc1cc(N2CCCC2)nc(-c2ccccc2)n1	0	-9	4	58*	0	-1
C/C(=N\Nc1ccccn1)c1ccc(C(C)C)cc1	1	0	73	76*	2	-1
CCCCCc1ccc(OCCCC[n+]2ccccc2)c(CCCCC)c1	0	-1	2	86*	-13	0
O=C(CNC(=S)N(Cc1ccccc1)Cc1ccccc1F)NCCc1ccc(Cl)cc1	0	-7	-1	75*	0	0
COc1ccccc1N1CCN(C(=O)c2ccoc2C)CC1	-1	-9	0	-2	0	6
CC(/C=N/n1c(COc2ccccc2)n[nH]c1=S)=C\c1ccccc1	0	-2	0	75*	-2	0
CCN=c1scc(-c2ccco2)n1/N=C/c1ccc(OC)c(O)c1	0	3	0	59*	-14	-1
O=C(COC(=O)/C=C/c1ccc(S(=O)(=O)N2CCc3ccccc32)cc1)NC1CCS(=O)(=O)C1 (stereo not drawn)	1	-3	0	4	3	0
Cc1ccc2nc(-c3ccc(NS(C)(=O)=O)cc3)cc(-c3ccccc3)c2c1	0	-15	1	3	-7	0
CCC(C(=O)Nc1ccc(OC)c(Cl)c1)c1ccccc1 (stereo not drawn)	1	-6	1	59*	4	0
Cn1nc(C(F)(F)F)c(-c2ccccc2)c1NC(=O)CSCC(=O)O	2	x	1	x	0	x
C/C(=N\NC(=O)c1ccccc1)c1ccc(-n2ccnc2)cc1	0	-4	5	-10	1	0
Cc1ccc(NC(=S)NCCc2ccccc2)c(C)c1	0	-13	-1	70*	-8	x
O=C(CSc1nnc(-c2ccc(F)cc2)o1)N1CCN(C(=O)c2ccco2)CC1	0	-5	2	9	-4	3
COCCNS(=O)(=O)c1ccc(SC)cc1	0	-5	0	20	50*	0
CN(C)c1ccc(/C=N/NC(=S)NCc2ccccc2)cc1	-1	-8	0	70*	-6	-1
CNS(=O)(=O)c1ccc(NS(=O)(=O)c2ccccc2F)cc1	0	-3	2	-3	0	10
CCOC(=O)c1cnc(SC)nc1Sc1cc(Cl)ccc1Cl	1	-8	0	71*	-4	-6
CCOc1cc(C2NC(=S)NC(C)=C2C(=O)Nc2ccc(OC)cc2)ccc1O (stereo not drawn)	3.4*	-12	1	-2	1	0
O=c1c2oc3nc4c(cc3c2ncn1CCCc1ccccc1)CCCC4	-1	x	1	x	7	x
CCCCCCOc1ccc(C(=O)O)cc1	1	x	0	x	1	x
SMILES	PERK inh	PKD1 inh	L929 necroptosis	WT yeast gro inh	TNF necrop inh	Redox H2O2 prof
CCS(=O)(=O)c1nc2ccccc2n1Cc1ccccn1	0	-3	2	-3	0	0
COc1ccccc1-n1c(=O)oc2ccc(Cl)cc2c1=O	1	-10	0	76*	-3	2
CCN(CC)C(C)C#CCC(c1ccccc1)c1ccccc1 (stereo not drawn)	0	x	1	x	7	x
COCc1c(CCl)cnc(C)c1O	1	-7	-1	-6	0	-1
Cc1ccc(Cl)cc1NC(=S)N/N=C/c1cccc2ccccc12	-1	x	0	x	-14	x
CCN(CC)CCC(C)OC(=O)c1ccc(O)cc1O (stereo not drawn)	0	0	-1	-15	0	0
